HTT aggregate – inhibitors of mutant huntingtin aggregate formation in PC12 cells. PC12 HttQ103-GFP aggregates, Acumen cytometry, 40 h. Potency, µM (series often up to 46.1 µM), for the others: at the top dose activity change, negative = inhibition, actives largely listed as inhibitors. 220,000 compounds, 1.1% hits; active = well fitted curve in the direction sought with a large enough effect; inconclusive = small, poorly fitted or top-dose-only effect, or another doubt; inactive = no such curve, though single readings can be large; an effect the other way counts as inactive or inconclusive; also: potency is read from the fitted curve at half-maximal effect; % is scaled to controls: 0 for no effect and ±100 for the full control effect; nearly all actives have a fitted effect of over 60% in size
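PC12/HTTQ103-GFP, ecdysone-inducible; teb 100 nM; cpd qHTS titration; GFP aggregates read on laser cytometer, Ex 488/Em 500-530 nm.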
ALDH1A1 block – inhibitors of human aldehyde dehydrogenase 1A1; P00352; Purified ALDH1A1, NADH fluorescence, propionaldehyde substrate; Potency, µM (top dose mostly 75.3 µM), for the others: at the top dose activity, negative = inhibition, usual class: inhibitors; 220,000 compounds, 7.3% hits; AID 1030;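 also: potency is read from the fitted curve at half-maximal effect; plate controls were no enzyme wells and a reference inhibitor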
JMJD2E inh – blocks human JMJD2E demethylase activity. 230,000 compounds, 1.6% hits. Potency, µM (top dose mostly 57.1 µM), for the others: at the top dose activity change, negative = inhibition, hits mostly inhibitors. JMJD2E catalytic domain, FDH-coupled NADH fluorescence (FDH is formaldehyde dehydrogenase);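 also: potency is read from the fitted curve at half-maximal effect; 0% = wells with enzyme and -100% = buffer wells without enzyme; nearly all actives have a fitted effect of over 50% in size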
Target sequence (B2RXH2 1-337 limits assumed): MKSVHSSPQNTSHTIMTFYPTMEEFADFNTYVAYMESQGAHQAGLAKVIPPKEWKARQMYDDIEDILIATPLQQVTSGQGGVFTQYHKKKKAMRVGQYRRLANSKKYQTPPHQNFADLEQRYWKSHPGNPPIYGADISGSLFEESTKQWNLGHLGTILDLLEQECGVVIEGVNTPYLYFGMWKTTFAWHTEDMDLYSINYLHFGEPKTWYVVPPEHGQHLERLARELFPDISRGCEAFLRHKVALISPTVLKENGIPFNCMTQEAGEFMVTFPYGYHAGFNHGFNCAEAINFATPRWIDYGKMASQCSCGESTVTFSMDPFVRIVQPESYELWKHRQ
CBFb-RUNX1 inh – CBF-beta/RUNX1 interaction disruption. Q01196+Q13951. AlphaScreen CBFb-His/RUNX1-biotin binding, biochemical. Potency, µM (top dose mostly 59.8 µM), for the others: at the top dose activity, negative = inhibition, hits mostly inhibitors. 230,000 tested, under 10 active. AID 1477; active = well fitted curve in the direction sought with a large enough effect; inconclusive = small, poorly fitted or top-dose-only effect, or another doubt; inactive = no such curve, though single readings can be large; an effect the other way counts as inactive or inconclusive; also: % of control where 0% means no effect
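CBFb-His/RUNX1-biotin, 30 nM each, preincubated 20 min RT; compound 15 min RT; Ni + streptavidin beads 50 ng each, 90 min RT; AlphaScreen read.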
HTT ATP protect – cytoprotection in Huntington HTT-Q103 PC12 cell model | PC12 HTT-Q103 induced, cytoprotection, ATP luminescence, 40 h | Potency, µM (doses to about 56.4 µM), for the others: cytoprotection (ATP increase), actives largely listed as activators | 230,000 compounds, 0.14% hits | AID 1471; active = well fitted curve in the direction sought with a large enough effect; inconclusive = small, poorly fitted or top-dose-only effect, or another doubt; inactive = no such curve, though single readings can be large; an effect the other way counts as inactive or inconclusive; also: potency is read from the fitted curve at half-maximal effect; % of control where 0% means no effect; nearly all actives have a fitted effect of over 45% in size
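Rat PC12, Q103 Htt exon1-GFP fusion, ecdysone promoter; tebufenozide inducer 100 nM final; compound titration; qHTS, 1500 cells/well; ATPlite luminescent read.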
HPGD block – inhibitors of human 15-hydroxyprostaglandin dehydrogenase (HPGD); P15428; purified HPGD, NADH fluorescence kinetic, PGE2 substrate; Potency, µM, for the others: top-dose activity change, negative = inhibition, usual class: inhibitors; 150,000 compounds, 4.3% hits; AID 894; also: potency is read from the fitted curve at half-maximal effect; % is scaled to controls: 0 for no effect and ±100 for the full control effect
Target sequence (P15428 whole entry, looked up): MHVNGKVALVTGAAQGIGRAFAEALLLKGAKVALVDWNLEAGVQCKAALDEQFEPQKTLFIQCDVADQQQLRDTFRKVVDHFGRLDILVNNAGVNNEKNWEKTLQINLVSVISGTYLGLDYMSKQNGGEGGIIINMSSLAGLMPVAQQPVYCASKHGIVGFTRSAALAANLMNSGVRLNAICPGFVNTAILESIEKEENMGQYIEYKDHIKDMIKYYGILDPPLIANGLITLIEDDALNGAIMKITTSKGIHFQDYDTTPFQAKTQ
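20 nM HPGD preincubated 15 min at room temperature with compound in 50 mM Tris-HCl pH 8, 0.01% Tween 20. Started with 1 mM NAD+ and 30 uM prostaglandin E2; NADH fluorescence (360/450 nm) read 5 times over 30-s intervals, last minus first.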
Active calls of the source: *; ? = inconclusive; · = no result shown; [ ] = remark or other dose. This is a sample that favours compounds with a hit; in the whole collection about 9.8% have one here. Unless noted, calls follow the shape of the dose curve; as a rule, active = well fitted inhibition curve with a large enough effect (not every such curve was filed as active); inconclusive = small, poorly fitted or top-dose-only effect, or another doubt; inactive = no such curve, though single readings can be large or run the other way.

SMILES	HTT aggregate	ALDH1A1 block	JMJD2E inh	CBFb-RUNX1 inh	HTT ATP protect	HPGD block
CCNc1nc(NC(C)(C)C)nc(N2CCCC2)n1	-12.4%	4.9%	-7.8%	15.0%	-7.2%[10 µM]	-7.1%
CN(C)C(=O)c1ccc(NC(=O)c2cccnc2)cc1	-2.5%	-0.5%	3.0%	6.9%	8.6%	31.6µM*
O=c1cnnc(N/N=C/c2ccccn2)[nH]1	-17.9%[9.22 µM]	·	3.55µM*	-27.3%	-36.1%[10 µM]	·
O=C(O)CCC/C=C\C[C@H]1C(=O)C[C@@H](O)[C@@H]1/C=C/[C@@H](O)CCc1ccccc1	·	3.0%	1.6%	11.0%	29.9%	-7.0%
CCOc1ccc(NC(=O)CSc2nc3nc4c(cc3c(=O)n2CC)COC(C)(C)C4)cc1	11.8%[9.22 µM]	·	5.2%	4.0%	9.5%[10 µM]	·
CC(=O)C1=C(C)NC(SCC(=O)c2ccc(Cl)c(Cl)c2)=C(C#N)C1c1ccco1 (stereo not given)	12.6%	2.82µM*	-1.1%	-8.0%	5.3%	22.4µM*
CC(C)/C=C1\CC/C(=C\c2ccc(N(C)C)cc2)C1=O	21.0%	-10.4%	12.3%	9.3%	-7.8%[10 µM]	-2.0%
CN(C)c1ccc(C(=O)OCC(=O)NCCC2=CCCCC2)cc1	13.1%	35.5µM*	?	5.4%	-18.0%	·
Cc1cccc(Nc2nc(-c3c(C)nc4ccccn34)cs2)c1	11.2µM*	?	?	-11.6%	-46.9%	-26.0%
CN(C)c1ccc(C2=NOC(CN3C(=O)c4ccccc4S3(=O)=O)C2)cc1 (stereo not given)	-0.6%[9.22 µM]	15.8µM*	-3.8%	-23.9%	-32.2%	?
CC(C)CCCC(C)NC(C)C (stereo not given)	0.7%	·	·	·	-1.6%	·
CC(=O)Nc1ccc(S(=O)(=O)NCC(=O)OCC(=O)NC23CC4CC(CC(C4)C2)C3)cc1	-7.0%	-5.1%	-3.2%	14.3%	3.0%[10 µM]	-12.4%
Cc1cc(C)n(-c2nnc(C)c(=O)[nH]2)n1	2.3%	-1.3%	-12.1%	-5.9%	1.3%[10 µM]	-6.6%
O=C(NCC1CCN(S(=O)(=O)c2ccccc2)CC1)Nc1ccccc1	-6.0%[9.22 µM]	28.2µM*	-1.1%	11.6%	-15.7%[10 µM]	·
CCOC(=O)c1ccc(NC(=O)COc2cc3oc(=O)c(CC(C)O)c(C)c3cc2Cl)cc1 (stereo not given)	6.7%[9.22 µM]	·	?	3.6%	4.1%[10 µM]	·
CN(C)/C=C/C(=O)c1cnc(-c2ccccc2Cl)s1	-5.2%[9.22 µM]	7.08µM*	-4.9%	-2.4%	-46.4%	·
Cc1cc(NC(=O)C(=O)NCc2cccc(Cl)c2)no1	-14.4%[9.22 µM]	·	3.2%	9.0%	5.0%[10 µM]	·
C=CCn1c(O)c(N=NC(=O)c2ccccc2NS(=O)(=O)c2cccs2)c2ccccc21	23.3%	4.47µM*	-4.4%	-0.9%	-15.6%[10 µM]	·
NC[C@@H](O)CSCc1ccc(Cl)cc1	·	5.1%[13.5 µM]	·	·	-4.3%[10 µM]	-4.6%
Cc1ccc(OCc2nnc(N)s2)cc1C	14.9%[9.22 µM]	·	-6.4%	5.6%	16.8%[10 µM]	·
Cc1ccccc1NC(=O)/C(C#N)=C\c1cc(C)n(-c2ccc(C(=O)O)cc2)c1C	11.4%[9.22 µM]	·	20µM*	-24.3%	9.4%[10 µM]	·
O=C(OC1CCCCC1)c1ccc2c(c1)C1C=CCC1C(C(=O)O)N2 (stereo not given)	-0.4%	15.8µM*	-21.3%	·	-0.8%[10 µM]	?
Cc1ccc(/C=N/NC(=O)NC23CC4CC(CC(C4)C2)C3)o1	-14.9%[9.22 µM]	·	-3.1%	-14.9%	-10.8%[10 µM]	·
COc1cccc(C2C(C#N)=C(N)Oc3cc(C)[nH]c(=O)c32)c1OC (stereo not given)	22.3%	?	2.5%	2.0%	-8.2%	-13.4%
COc1ccc(-c2nc3cnc(N4CCOCC4)nc3n(-c3ccc(OC)cc3)c2=O)cc1	·	?	·	·	-38.4%	·
SMILES	HTT aggregate	ALDH1A1 block	JMJD2E inh	CBFb-RUNX1 inh	HTT ATP protect	HPGD block
CCOC(=O)c1c(NC(=O)CSc2ncn[nH]2)sc(C)c1C	-18.2%	25.1µM*	?	-8.8%	7.2%[10 µM]	-14.0%
CCOC(=O)C1(CCCc2ccccc2)CCN(C(=O)Cc2nonc2C)CC1	-18.9%	?	-10.8%	18.0%	0.1%	·
NC(=O)c1cc(C(=O)c2ccccc2Cl)c[nH]1	-25.0%	8.91µM*	2.0%	-3.6%	-25.2%[10 µM]	·
CC1CCCC(NC(=O)c2cn(C)c3ccc(S(=O)(=O)N4CCCC4)cc3c2=O)C1C (stereo not given)	-3.3%	5.62µM*	5.4%	6.7%	5.8%	-10.8%
Cc1ccccc1-c1nccc(NCc2cccs2)n1	·	?	·	·	-292.7%	·
COC(=O)c1ccccc1NC(=O)COC(=O)C1CCCCC1	-31.4%[9.22 µM]	·	-18.1%	21.3%	8.0%[10 µM]	·
C/C=C1\COC(C(=O)NCCOCCO)(C(F)(F)F)C=C1C=C1CCCCC1 (stereo not given)	·	·	·	19.8%	·	·
COc1ccccc1-c1nnc(SC(C(=O)c2c[nH]c3ccccc23)c2ccccc2)n1C (stereo not given)	2.82µM*	7.5%	6.3%	-9.5%	4.47µM*	·
N#Cc1nc(COc2ccccc2F)oc1NCCc1ccccc1	-10.2%	-10.4%	-15.7%	-3.8%	17.5%[10 µM]	12.6µM*
Cc1[nH]n(-c2ccccc2)c(=O)c1N=Nc1ccccc1O	?	-10.7%	-21.7%	·	-50.3%[10 µM]	·
Cc1cccc(NC2=C(NCCO)C(=O)c3ccccc3C2=O)c1	-32.1%	25.1µM*	?	?	22.6%[10 µM]	-5.8%
COc1cccc2c1C(=O)c1c(O)c3c(c(O)c1C2=O)C[C@](O)(C(=O)CO)C[C@H]3O[C@@H]1C[C@H](N)[C@H](O)[C@H](C)O1	·	-2.6%[20.9 µM]	-8.6%[25.5 µM]	-13.0%[21.7 µM]	-254.3%[17.1 µM]	-9.7%
COc1cc(/C=N/N2C(=O)c3ccccc3C2=O)ccc1O	4.1%	?	-1.3%	2.4%	·	-14.0%
Cc1noc2ncc(C(=O)c3cc(F)ccc3O)cc12	-8.6%	-1.0%	-8.3%	-2.2%	-17.6%	-17.7%
Cc1nc(N)sc1-c1csc(Nc2ccccn2)n1	-6.9%	?	?	?	-4.2%	-8.3%
CC(C)CSc1n[nH]c(=S)s1	12.2%	0.631µM*	10µM*	10.8%	·	·
Cc1cc(SCC(=O)NN=C2CCN(C(C)C)CC2)c(C)cc1Br	-5.4%	?	9.8%	1.7%	·	25.1µM*
Cc1ccc(NC(=O)C2C(c3ccccc3)C2(Cl)Cl)c(C)c1 (stereo not given)	?	5.0%	1.0%	11.0%	-21.8%	28.2µM*

Screening data deposited in PubChem by National Center for Advancing Translational Sciences (NCATS).
